Measured values: PubChem BioAssay (NCI)
This is part of a sample that, as a whole, favours compounds with a hit. Of some 83,000 tested, about 20% had one in any assay.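 How to read the values: 0–100, growth inhibition (40 = 60% inhibited); 0, no net growth; -100 to 0, cell death (-40 = 40% of starting cells died; -100 = all dead).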 Calls of active or inactive are those of the source. How the source made its calls: active means growth percent below 10; inactive means the rest.

Key:
Assay in all cases: NCI-60 one-dose screen, 48 h (100 = growth as untreated, 0 = no growth, -100 = all killed)
[1] = test system: T-47D breast; conditions: 10 µM unless noted
[2] = test system: BT-549 breast; conditions: 10 µM unless noted
[3] = test system: SW-620 colon; conditions: 10 µM unless noted
[4] = test system: MCF7 breast; conditions: 10 µM unless noted
[5] = test system: HCT-116 colon; conditions: 10 µM unless noted
[6] = test system: HCC-2998 colon; conditions: 10 µM
[7] = test system: KM12 colon; conditions: 10 µM unless noted
[8] = test system: MDA-MB-435 melanoma; conditions: 10 µM unless noted

Measured: growth

CC(C)OP(=O)(CCC(=O)c1c[nH]c2ccccc12)OC(C)C
inactive: [1] 89.5% | [2] 117% | [3] 105% | [4] 100% | [5] 113% | [6] 97.3% | [7] 99.9%

CCN(CC)c1cc2oc3cc(N)cc(=N)c-3nc2cc1C
active: [8] -64.8% | [4] 1.63% | [5] -12.2%
inactive: [1] 39% | [3] 24.1% | [6] 100% | [7] 40.2%

Cc1cc(C2(c3ccc(O)c(C)c3)OS(=O)(=O)c3ccccc32)ccc1O
inactive: [1] 110% | [8] 113% | [3] 108% | [4] 101% | [5] 104% | [6] 114% | [7] 110%

Ic1ccccc1-c1ccccc1
inactive: [1] 107% | [8] 121% | [3] 102% | [4] 103% | [5] 111% | [6] 114% | [7] 109%

COc1cc2ncnc(Nc3cccc(Cl)c3F)c2cc1OC(=O)N1CCN(C)C[C@H]1C
inactive: [1] 28.5% | [2] 93.8% | [8] 94.3% | [3] 94.2% | [4] 63.2% | [5] 87.5% | [7] 87.8%

Oc1ccc(C(c2ccc(O)cc2)C(Cl)(Cl)Cl)cc1
inactive: [1] 94.3% | [8] 104% | [3] 114% | [4] 111% | [5] 83.8% | [6] 122% | [7] 104%

COc1cc2c(cc1OCCCCCN1CCN(c3ncnc4ccccc34)CC1)N=CC1CCCN1C2=O (centres undefined)
active: [8] -72.1% | [3] -1.54% | [5] 4.44% | [7] -16.1%
inactive: [1] 10.6% | [4] 12.1%

N#Cc1c(NC(=O)c2ccco2)[n+]([O-])c2cc(F)c(F)cc2[n+]1[O-]
inactive: [1] 71.8% | [8] 98% | [3] 87.5% | [4] 67.5% | [5] 101% | [7] 85%

O=S1(=O)OC(c2cc(Cl)c(O)c(Br)c2)(c2cc(Cl)c(O)c(Br)c2)c2ccccc21
inactive: [1] 114% | [8] 124% | [3] 99.6% | [4] 104% | [5] 96.7% | [6] 103% | [7] 106%

Cc1cc(-c2cc(OC(=O)c3ccccc3)ccc2Cl)cc2nnc(Nc3ccc(OCCN4CCCC4)cc3)nc12
active: [8] -70.6% | [4] 3.92%
inactive: [2] 110% | [3] 105% | [5] 55.5% | [6] 109% | [7] 90.5%

Clc1nc(Cl)c2ncn(CC#CCn3cnc4c(Cl)nc(Cl)nc43)c2n1
active: [1] -21.5% | [8] 4.04% | [3] -44.7% | [4] -22.8% | [5] -34.6% | [7] -45.8%

N#Cc1c(NC(=O)c2cccs2)[n+]([O-])c2ccc(F)cc2[n+]1[O-]
inactive: [1] 76.9% | [2] 99.6% | [8] 105% | [3] 74% | [4] 86.5% | [5] 104% | [7] 92.2%

Cc1ccc(-[n+]2c3cc(N)c(C)cc3nc3cc(C)c(Nc4ccccc4)cc32)cc1
active: [1] -74.7% | [8] -73.6% | [3] -71.8% | [4] -81.8% | [5] -100% | [6] -98% | [7] -92.7%

Cc1cc(C(O)CN(C)C)cc2c1ccc1cc(C(C)C)ccc12 (centres undefined)
active: [1] -33% | [8] -80.8% | [3] -89.8% | [4] -99.8% | [5] -100% | [6] -89.1% | [7] -95.5%

C[C@H]1Oc2cc(cnc2N)-c2c(nn(C)c2C#N)CN(C)C(=O)c2ccc(F)cc21
inactive: [1] 84.4% | [2] 103% | [8] 80% | [3] 90.4% | [4] 60% | [5] 68.7%
active: [7] 9.06%

CCCCCCCCCNCCCCCCCCC
inactive: [1] 57.7% | [8] 47.6% | [3] 41.5% | [4] 13.4% | [5] 20.2% | [6] 23.8% | [7] 22.6%

COc1cc2c(cc1OCCCCN1CCN(CC(=O)Nc3ccc(Cl)cc3C(=O)c3ccccc3Cl)CC1)N=CC1CCCN1C2=O (centres undefined)
active: [1] -65.4% | [8] -93.8% | [3] -57% | [4] -67.1% | [5] -66.2% | [7] -55.5%

Clc1nc(Cl)c2ncn(C/C=C\Cn3cnc4c(Cl)nc(Cl)nc43)c2n1
active: [1] -44.4% | [8] -66.9% | [3] -52.6% | [4] -78% | [5] -71% | [7] -69.2%

COc1cc(N2CCC(N(C)C)CC2)ccc1Nc1ncc(Cl)c(Nc2ccccc2P(C)(C)=O)n1
inactive: [1] 56.2% | [8] 23.5% | [4] 33.1%
active: [2] -14.1% | [3] -1.28% | [5] -19.6% | [7] -1.59%

N#CC(C#N)=NO
inactive: [1] 102% | [2] 103% | [3] 100% | [4] 96.1% | [5] 92.5% | [6] 96.3% | [7] 103%

CC(=O)C1CC(C)CCC1C(C)C (centres undefined)
inactive: [1] 71.9% | [8] 121% | [3] 106% | [4] 85.3% | [5] 61.6% | [6] 104% | [7] 98%

Clc1ccc2c(NCCNc3nc(N4CCCC4)nc4ccccc34)ccnc2c1
active: [2] -11.3% | [8] -41.3% | [3] 5.27% | [5] -63.6% | [6] 7.18%
inactive: [4] 28.5% | [7] 10.9%

CCCCCc1ccc(C)cc1OC(=O)CCl
inactive: [8] 117% | [3] 103% | [4] 98% | [5] 109% | [6] 109% | [7] 106%

COc1cc(OC)c(/C=C/S(=O)(=O)Cc2ccc(OC)c(NCC(=O)O)c2)c(OC)c1
active: [2] 6.04% | [8] -30.5% | [5] 6.42% | [6] 5.81% | [7] 5.06%
inactive: [3] 24.5% | [4] 13.1%

CC1(O)CCC2CC3OC3(C)CCC3OC3(C)C(O)CC1C2(C)C (centres undefined)
inactive: [8] 113% | [3] 99.2% | [4] 105% | [5] 121% | [7] 112%

C=CCn1c(=O)c2cnc(Nc3ccc(N4CCN(C)CC4)cc3)nc2n1-c1cccc(C(C)(C)O)n1
active: [2] 1.3% | [8] -61.7% | [5] 2.48% | [6] 9.01% | [7] 0.327%
inactive: [3] 14.6% | [4] 15.7%

Cc1cc(NCC(=O)Nc2ccc(-c3nc4ccccc4s3)cc2)no1
inactive: [2] 94.7% | [8] 104% | [3] 113% | [4] 35.9% | [5] 90.7% | [6] 99.2% | [7] 102%

CN(c1ncccc1CNc1nc(Nc2ccc3c(c2)CC(=O)N3)ncc1C(F)(F)F)S(C)(=O)=O
active: [2] -10.5% | [8] -9.58% | [3] 0.466% | [4] 2.39% | [5] 1.07% | [6] -13.5% | [7] 1.83%

NN1C(=O)CSC1=S
inactive: [2] 93.5% | [8] 100% | [3] 111% | [4] 94.8% | [5] 96.8% | [6] 110% | [7] 106%

CC(=O)Oc1ccccc1C(=O)N=C1[Se]CCN1C(=O)c1ccccc1OC(C)=O
active: [2] -94.3% | [8] -57.2% | [3] -26.7% | [4] 5.48% | [5] -44% | [6] -4.02% | [7] -12.6%

C=CCCCOC1[C@H](OCc2ccccc2)C(OCc2ccccc2)C(OC)O[C@@H]1CNC(=O)c1cccc(I)c1 (some centres undefined)
inactive: [2] 57.5% | [8] 44.7% | [3] 32.6% | [4] 20.4% | [5] 19.8% | [6] 86.7% | [7] 38.5%

CCCCCCCC(=O)SCC/C=C/[C@@H]1CC(=O)NCc2nc(co2)C2=N[C@@](C)(CS2)C(=O)N[C@@H](C(C)C)C(=O)O1
active: [8] -31.8% | [3] -29.2% | [5] -63.2% | [6] -68.8% | [7] 1.36%
inactive: [2] 13.2% | [4] 14.9%

C=CC(=O)Nc1cc2c(Nc3ccc(F)c(Cl)c3)ncnc2cc1OCCCN1CCOCC1
inactive: [8] 23.6% | [4] 13.7% | [7] 19.1%
active: [2] -10.8% | [3] -53.5% | [5] -70.8%

COc1cc2ncnc(Nc3ccc(F)c(Cl)c3)c2cc1NC(=O)/C=C/CN1CCCCC1
active: [2] -32.4% | [8] -95.3% | [3] -78.4% | [4] -53.7% | [5] -78.5% | [6] -88% | [7] -83.8%
